The source of these data is PubChem BioAssay (Tox21).

Assay [1] is described as follows: qHTS assay to identify small molecule antagonists of the estrogen receptor alpha (ER-alpha) signaling pathway using the BG1 cell line in the presence of 0.1 nM 17-beta-estradiol - cell viability counter screen (AID 1259241). Note: nearly all actives have a fitted effect of over 40% in size. An outline of the steps: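 Following 5 days in phenol red-free medium with charcoal-stripped serum, VM7Luc4E2 cells received test compounds alongside 0.1 nM 17beta-estradiol (final) at 37C for 22 hr. Live cells were then quantified via protease-substrate fluorescence.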
For orientation: Quantitative high-throughput screening tests each substance at several concentrations.

Assay [2] is described as follows: qHTS assay to identify small molecule HDAC inhibitors (AID 1259364). Note: potency is the fitted concentration of half-maximal effect.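 Note: wild-type HCT-116 cells with endogenous class I/II HDAC activity; nearly all actives have a fitted effect of over 45% in size.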 The procedure, abridged: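 After a 2 hr compound incubation (37C, 5% CO2), HCT-116 cells seeded at 1,500/well the day before received HDAC-Glo reagent; signal read as luminescence after 30 min at room temperature.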
Assay [3] is described as follows: qHTS assay to identify small molecule agonists of the sonic hedgehog signaling (Shh) pathway - cell viability counter screen (AID 1259366). Note: nearly all actives have a fitted effect of over 50% in size. Note: potency is the fitted concentration of half-maximal effect. An outline of the steps: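 Compounds in DMSO were pin-transferred onto 3T3 Gli1-Luc cells that had settled 4hr; plates then stood 24hr at 37C and 5% CO2. One hour before the end, CellTiter-Fluor was added and fluorescence recorded.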

Assay [4] in a line: qHTS assay to identify small molecule antagonists of the sonic hedgehog signaling (Shh) pathway - cell viability counter screen (AID 1259367). Note: nearly all actives have a fitted effect of over 55% in size. Note: potency is the fitted concentration of half-maximal effect. An outline of the steps:
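Tox21 library chemicals were tested on a Gli1-Luc NIH/3T3 clone (2,000 cells/well) stimulated by conditioned medium; viability was quantified as fluorescence from CellTiter-Fluor reagent added at 23 hr.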

A short description of assay [5]: qHTS assay to identify small molecule agonists of the sonic hedgehog signaling (Shh) pathway (AID 1259368; calls by dose curve; note: nearly all actives have a fitted effect of over 15% in size; note: potency is the fitted concentration of half-maximal effect). The procedure, abridged:
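Stable NIH/3T3 Gli1-Luc reporter clone; 24 hr cpd exposure after a 4 hr settling period; luminescence endpoint.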

Assay [6] deals with Estrogen receptor beta (Homo sapiens) (UniProt Q92731). Kind of assay: qHTS assay to identify small molecule agonists of the estrogen receptor beta (ER-beta) signaling pathway (AID 1259377; active = well fitted activation curve with a large enough effect in the signal ratio in the repeat runs, not every such curve was filed as active; the % refers to the signal ratio). The procedure, abridged: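 qHTS in ER-beta-UAS-bla HEK293T cells: 6 hr settling, then 16 hr compound at 37C, then LiveBLAzer substrate 2 h at RT before fluorescence reading.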
The nature of assay [7]: qHTS assay to identify small molecule agonists of the androgen receptor (AR) signaling pathway in the presence of an antagonist - cell viability counter screen (AID 1259379). Note: nearly all actives have a fitted effect of over 25% in size. Note: potency is the fitted concentration of half-maximal effect. An outline of the steps: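 Counter screen for cell viability run in parallel with the AR agonist-mode luciferase assay. MDA-kb2 cells were co-treated with nilutamide (3.0uM final) and compounds, then incubated 16 hr at 37C, and CellTiter-Fluor fluorescence was measured.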

Assay [8] in a line: qHTS assay to identify small molecule antagonists of the estrogen receptor beta (ER-beta) signaling pathway - cell viability counter screen (AID 1259382). Note: series mostly up to about 92 µM; nearly all actives have a fitted effect of over 55% in size. The procedure, abridged:
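HEK293T ER-beta-UAS-bla, 2% charcoal-stripped FBS; compounds + 1nM E2 16 hr 37C; CellTiter-Glo luminescence, 30 min RT.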

The nature of assay [9]: qHTS assay to identify small molecule agonists or antagonists of the thyroid stimulating hormone receptor (TSHR) signaling pathway - wild type cell line counter screen (AID 1259384; calls by dose curve). The procedure, abridged: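 Wild-type Hek293 cells, 800/well, 18 h at 37C, then compound with Ro20-1724 for 30 min RT. cAMP by HTRF (cAMP-d2/anti-cAMP cryptate), 1 h RT, fluorescence read. 15 concentrations, triplicates.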

In assay [10] the target is Thyrotropin receptor (Homo sapiens) (UniProt P16473). In words: qHTS assay to identify small molecule antagonists of the thyroid stimulating hormone receptor (TSHR) signaling pathway (AID 1259385; calls by dose curve; note: nearly all actives have a fitted effect of over 20% in size). An outline of the steps: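 TSHR-HEK293 cells (800/well) plated 18 h, then compounds with Ro20-1724 and TSH at 1.5 ng/mL final, 30 min at room temperature. cAMP quantified by HTRF (cAMP-d2/anti-cAMP-cryptate, 1 h); 15 concentrations in triplicate.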

Assay [11] is described as follows: qHTS assay to identify small molecule agonists of the estrogen receptor alpha (ER-alpha) signaling pathway in the presence of an antagonist - cell viability counter screen (AID 1259386).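 Note: cells exposed to compounds for 22 h at 37 °C before the viability read; nearly all actives have a fitted effect of over 30% in size.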 Note: potency is the fitted concentration of half-maximal effect. The procedure, abridged: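 Steps: 5-day stripped-FBS culture; seed and incubate 24hr; add ICI-182,780 (10.0nM final); pin 15-point compound titration; incubate 22hr at 37C; add CellTiter-Fluor at 21hr; read fluorescence.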

Assay [12] in a line: qHTS assay to identify small molecule HDAC inhibitors - cell viability counter screen (AID 1259365). Note: series mostly up to about 92 µM; nearly all actives have a fitted effect of over 50% in size. An outline of the steps: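 HCT-116 wild-type, overnight attachment; 2hr drug exposure, 37C; CellTiter-Glo luminescent ATP readout after 30min RT.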
Assay [13] in a line: qHTS assay to identify small molecule antagonists of the sonic hedgehog signaling (Shh) pathway (AID 1259369; calls by dose curve; note: nearly all actives have a fitted effect of over 45% in size; note: potency is the fitted concentration of half-maximal effect). The procedure, abridged:
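Gli1 transcriptional reporter (firefly Luc) in NIH/3T3 background, conditioned-medium activated. 24hr exposure, luminescence endpoint.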

A short description of assay [14]: qHTS assay to identify small molecule agonists of the estrogen receptor beta (ER-beta) signaling pathway - cell viability counter screen (AID 1259380). Note: nearly all actives have a fitted effect of over 30% in size. Note: potency is the fitted concentration of half-maximal effect. An outline of the steps: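 In this qHTS counter screen, HEK293T cells carrying an ER-beta/UAS beta-lactamase reporter, grown in 2% charcoal-stripped FBS, received compound for 16 hr; ATP-based CellTiter-Glo luminescence was then read after 30 min at room temperature.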

The target of assay [15] is Estrogen receptor (Homo sapiens) (UniProt P03372). In words: qHTS assay to identify small molecule agonists of the estrogen receptor alpha (ER-alpha) signaling pathway in the presence of an antagonist (AID 1259383; calls by dose curve; note: top concentration of the series differs between compounds; nearly all actives have a fitted effect of over 15% in size). The procedure, abridged:
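ER-alpha agonism measured under antagonist challenge: 10.0nM ICI-182,780 (final) plus compound, 15 concentrations, 22hr, VM7Luc4E2 ERE-luciferase cells. Read by luminescence.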

The target is the same in assay [16]. Kind of assay: qHTS assay to identify small molecule antagonists of the estrogen receptor alpha (ER-alpha) signaling pathway using the BG1 cell line in the presence of 0.1 nM 17-beta-estradiol (AID 1259244). Note: nearly all actives have a fitted effect of over 50% in size. The procedure, abridged:
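Seeding of stripped-serum-adapted VM7Luc4E2 cells, 24 h attachment, compound transfer, then 0.1 nM final 17beta-estradiol; after 22 h incubation, ONE-Glo reagent and luminescence reading.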

Assay [17] addresses Estrogen receptor beta (Homo sapiens) (UniProt Q92731). In words: qHTS assay to identify small molecule antagonists of the estrogen receptor beta (ER-beta) signaling pathway (AID 1259378; active = well fitted inhibition curve with a large enough effect in the signal ratio in the repeat runs, not every such curve was filed as active; the % refers to the signal ratio; note: potency is the fitted concentration of half-maximal effect). The procedure, abridged: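 ER-beta-UAS-bla HEK293T cells in 2% charcoal-stripped FBS medium treated with compound plus 1nM final 17-beta-estradiol for 16 hr at 37C. Beta-lactamase reporter read by FRET substrate fluorescence after 2 hours at room temperature.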

Assay [18] can be described thus: qHTS assay to identify small molecule antagonists of the androgen receptor (AR) signaling pathway using the MDA cell line in the presence of 0.5 nM R1881 - cell viability counter screen (AID 1259242). Note: potency is the fitted concentration of half-maximal effect; nearly all actives have a fitted effect of over 45% in size. The procedure, abridged:
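Human breast carcinoma MDA-kb2 cells, cultured without CO2, receive compounds alongside 0.5 nM (final) R1881 agonist. After 16 hr at 37C, viability is taken as live-cell protease signal.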

Each structure is given as a SMILES string. Values without a mark were called inactive. Inconclusive results are not listed. Activity calls are given as the source filed them. Unless noted, calls come from the whole dose curve; as a rule, active = well fitted curve in the direction sought with a large enough effect in the repeat runs; inconclusive = weak or mixed curves; inactive = no such curve, though single readings can be large; an effect the other way counts as inactive or inconclusive.

Chain of Estrogen receptor beta (Homo sapiens) (Q92731 whole entry, looked up): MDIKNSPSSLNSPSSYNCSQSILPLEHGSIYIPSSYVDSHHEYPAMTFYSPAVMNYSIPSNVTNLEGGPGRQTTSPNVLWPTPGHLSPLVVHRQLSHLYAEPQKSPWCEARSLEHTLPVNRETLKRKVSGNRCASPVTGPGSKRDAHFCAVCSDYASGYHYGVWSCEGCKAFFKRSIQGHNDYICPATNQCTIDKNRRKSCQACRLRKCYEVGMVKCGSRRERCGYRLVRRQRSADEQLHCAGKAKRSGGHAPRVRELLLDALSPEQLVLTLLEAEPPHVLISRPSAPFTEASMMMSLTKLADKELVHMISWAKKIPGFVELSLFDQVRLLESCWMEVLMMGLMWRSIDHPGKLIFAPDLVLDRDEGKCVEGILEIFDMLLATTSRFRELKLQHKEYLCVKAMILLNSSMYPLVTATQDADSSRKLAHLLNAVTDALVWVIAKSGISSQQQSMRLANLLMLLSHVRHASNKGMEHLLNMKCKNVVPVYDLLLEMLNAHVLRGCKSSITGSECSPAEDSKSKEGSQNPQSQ
Chain of Thyrotropin receptor (Homo sapiens) (P16473 whole entry, looked up): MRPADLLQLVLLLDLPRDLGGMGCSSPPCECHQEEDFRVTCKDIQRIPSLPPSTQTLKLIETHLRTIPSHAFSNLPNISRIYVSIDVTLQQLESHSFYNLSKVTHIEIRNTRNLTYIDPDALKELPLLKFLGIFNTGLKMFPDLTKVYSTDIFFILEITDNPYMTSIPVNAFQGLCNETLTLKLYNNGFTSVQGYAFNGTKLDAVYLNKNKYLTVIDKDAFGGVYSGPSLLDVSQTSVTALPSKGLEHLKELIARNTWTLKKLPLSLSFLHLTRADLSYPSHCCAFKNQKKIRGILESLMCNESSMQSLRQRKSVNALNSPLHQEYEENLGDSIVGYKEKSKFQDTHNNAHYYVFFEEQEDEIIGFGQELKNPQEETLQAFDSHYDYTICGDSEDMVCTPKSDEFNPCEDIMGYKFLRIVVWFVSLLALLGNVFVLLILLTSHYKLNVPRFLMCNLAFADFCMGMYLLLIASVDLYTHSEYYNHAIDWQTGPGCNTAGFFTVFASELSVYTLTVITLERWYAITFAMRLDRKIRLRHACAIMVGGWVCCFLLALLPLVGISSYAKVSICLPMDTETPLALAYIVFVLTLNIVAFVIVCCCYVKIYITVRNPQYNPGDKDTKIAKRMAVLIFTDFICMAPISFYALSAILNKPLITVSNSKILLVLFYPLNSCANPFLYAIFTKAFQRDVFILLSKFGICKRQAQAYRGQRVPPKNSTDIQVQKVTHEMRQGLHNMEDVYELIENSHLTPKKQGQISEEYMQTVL
Chain of Estrogen receptor (Homo sapiens) (P03372 whole entry, looked up): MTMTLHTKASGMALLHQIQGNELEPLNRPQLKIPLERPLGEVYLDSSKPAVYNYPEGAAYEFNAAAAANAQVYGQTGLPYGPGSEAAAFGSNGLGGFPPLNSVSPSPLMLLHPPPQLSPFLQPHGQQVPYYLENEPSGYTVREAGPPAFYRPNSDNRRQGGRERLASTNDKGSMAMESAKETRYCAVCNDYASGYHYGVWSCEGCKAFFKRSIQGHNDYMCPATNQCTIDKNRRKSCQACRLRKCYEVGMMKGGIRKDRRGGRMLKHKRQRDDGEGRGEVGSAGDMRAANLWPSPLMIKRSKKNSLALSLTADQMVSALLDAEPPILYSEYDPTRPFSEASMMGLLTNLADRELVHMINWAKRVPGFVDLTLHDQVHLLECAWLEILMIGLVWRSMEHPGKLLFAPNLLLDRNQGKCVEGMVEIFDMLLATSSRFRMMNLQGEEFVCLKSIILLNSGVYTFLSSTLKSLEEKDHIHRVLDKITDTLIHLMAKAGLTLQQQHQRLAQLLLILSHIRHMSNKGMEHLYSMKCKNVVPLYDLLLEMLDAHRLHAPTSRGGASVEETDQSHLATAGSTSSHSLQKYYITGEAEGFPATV

For the compound `O=C(N[C@H]1N=C(c2ccccc2F)c2cccc3c2N(CC3)C1=O)c1cc2ccccc2[nH]1`, the Potency result in assay [1], in assay [2], in [3], in [4], in assay [5] and in [6] was “inactive” each time. The Potency entry in [7], in assay [8], in assay [9], in assay [10] and in assay [11] was “inactive” throughout.

In the case of `Cc1ccn2nc(S(=O)(=O)Nc3c(F)cccc3F)nc2n1`, the Potency entry in assay [1], in assay [2], in assay [12], in [3], in assay [4] and in [5] was “inactive” each time. In addition, the Potency result in [13], in assay [6], in [7], in [14], in [8] and in assay [9] was “inactive” in each case. In addition, the Potency result in assay [10] and in assay [11] was “inactive” each time.

For `O=S1(=O)OCC2C(CO1)C1(Cl)C(Cl)=C(Cl)C2(Cl)C1(Cl)Cl` (stereo not given), the Potency entry in assay [1], in assay [2], in assay [12], in assay [4], in assay [13] and in assay [8] was “inactive” in each case. The Potency result in assay [15], in [9] and in assay [11] was “inactive” throughout.

Consider `O=S(=O)(NS(=O)(=O)C(F)(F)F)C(F)(F)F`, for which the Potency result in assay [1], in assay [2], in assay [12], in [3], in assay [4] and in assay [8] was “inactive” each time. The Potency was 2.43 µM (active) in assay [13] and 19.3 µM (active) in [7].

With `Nc1ccc(N=Nc2ccccc2)cc1`, the Potency result in [16], in assay [12], in [8], in [15] and in assay [9] was “inactive” in each case. The Potency is 8.63 µM (active) in assay [2]; 15.4 µM (active) in assay [3]; 3.44 µM (active) in assay [4]; 4.86 µM (active) in assay [5]; 21.7 µM (active) in [13]; 21.7 µM (active) in assay [17]. The Potency in assay [11] was 30.6 µM (active).

As to `O=C(O)CCCCCCNC1c2ccccc2CCc2ccccc21`, the Potency entry in [1], in assay [2], in assay [12], in assay [3], in assay [4] and in assay [5] was “inactive” each time. The Potency entry in [13], in [6], in assay [7], in assay [14], in assay [8] and in assay [15] was “inactive” throughout. Further, the Potency result in assay [9], in assay [10] and in assay [11] was “inactive” each time.

In the case of `O=[N+]([O-])c1ccc(Cl)c(Cl)c1Cl`, the Potency entry in assay [1], in [2], in [12], in assay [3], in assay [4] and in assay [5] was “inactive” each time. Moreover, the Potency entry in [13], in assay [6], in assay [7], in assay [8], in assay [15] and in [9] was “inactive” throughout. In addition, in [11], the Potency entry is “inactive”.

Consider `CO/N=C(\C(=O)OC)c1ccccc1CO/N=C(\C)c1cccc(C(F)(F)F)c1`, for which the Potency result in assay [2], in assay [12], in [3], in assay [4], in assay [5] and in [8] was “inactive” each time. For the same compound, the Potency entry in [9] was “inactive”. Further, the Potency in [7] was 12.2 µM (active); in [11], 30.6 µM (active).

As for `COC(=O)N(OC)c1ccccc1COc1ccn(-c2ccc(Cl)cc2)n1`, the Potency in assay [18] was 2.17 µM (active); in assay [13], 0.0686 µM (active); in [7] it was 1.37 µM (active); in [14], 0.969 µM (active); in assay [11], 0.864 µM (active). Moreover, the Potency result in [2], in assay [12], in [3], in assay [4], in assay [5] and in assay [8] was “inactive” throughout. For the same compound, the Potency entry in assay [15], in assay [9] and in [10] was “inactive” in each case.
